Screening data as filed in PubChem.
Only some compounds are listed: those with a hit (about 7.7% of all), similar ones and a draw of the others.
TbPYK inhibitor: T. brucei pyruvate kinase inhibition; TbPYK enzyme, Kinase-Glo Plus ATP luminescence, 45 min; Q57TT1; actives 0.12% (n = 410,000); Potency, µM (top dose mostly 76.8 µM), inactives show at the top dose activity, negative = inhibition, actives largely listed as inhibitors; also: potency is read from the fitted curve at half-maximal effect; nearly all actives have a fitted effect of over 50% in size
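Readout: single end-point luminescence (Kinase-Glo Plus, 10 min). Reaction conditions were TbPYK/substrate plus 130 uM ADP, 45 min at RT, pH 7.2 TEA buffer. No-enzyme wells served as controls, and data were normalized before concentration-response fitting.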
RE007 growth inh: less growth of the S. pombe RE007 Vpr strain; actives 0.21% (n = 360,000); AID 651644; Potency, µM (highest dose often 92.2 µM), inactives show top-dose activity change, negative = less growth, actives largely listed as inhibitors; S. pombe RE007 Vpr strain, BacTiter-Glo ATP luminescence, 24 h; active = well fitted falling curve with a large enough effect; inconclusive = small, poorly fitted or top-dose-only effect; inactive = no such curve, though single readings can be large or run the other way; also: potency is read from the fitted curve at half-maximal effect; nearly all actives have a fitted effect of over 50% in size
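Fission yeast strain RE007, carrying one chromosomally integrated HIV-1 vpr copy, was seeded at OD 0.01 in PMG+AL medium with 23 nL pinned compound. After 24 h at 30 °C and 99% humidity, viability was read by BacTiter-Glo luminescence.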
HCMV inh: inhibitors of human cytomegalovirus. actives 4.5% (n = 410,000). activity change, negative = inhibition, % at 57.5 µM. HFF cells, HCMV-luciferase reporter, 72 h; hits give low values; in the data active = activity change below about -60%; inconclusive = no clear call, values can overlap the other calls; inactive = above about -39%
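Compounds were evaluated in HFFs infected with an HCMV luciferase reporter virus (MOI 1 PFU/cell). Luciferase in lysates collected 72 h post infection served as the replication measure.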
FMDV antiviral: blocks foot and mouth disease virus; Potency, µM (series often up to 57.9 µM), for inactives: at the top dose activity change, negative = inhibition, most hits filed as inhibitors; actives 1.2% (n = 410,000); FMDV antiviral cell-based qHTS; calls by dose curve; tested in HEK293T cells; also: read-out not given here; potency is read from the fitted curve at half-maximal effect; nearly all actives have a fitted effect of over 45% in size
Sm TGR inh: S. mansoni TGR enzyme inhibition | purified TGR, DTNB reduction, TNB absorbance 405 nm | actives 3% (n = 360,000) | Q962Y6 | Potency, µM (doses to about 114 µM), without a hit: top-dose activity change, negative = inhibition, most hits filed as inhibitors | AID 485364; also: potency is read from the fitted curve at half-maximal effect; nearly all actives have a fitted effect of over 60% in size
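First, TGR (20 nM dispensed) and NADPH were mixed with compound. Second, a 15 min room-temperature incubation followed. Third, further NADPH and then DTNB were added to start the reaction. Finally, TNB absorbance was monitored kinetically.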
Giardia FBPA inh: inhibitors of Giardia lamblia fructose-1,6-bisphosphate aldolase; A8B2U2; purified Giardia FBPA; Potency, µM (series often up to 59.6 µM), for the others: at the highest dose activity, negative = inhibition, usual class: inhibitors; actives 0.71% (n = 290,000); also: potency is read from the fitted curve at half-maximal effect; nearly all actives have a fitted effect of over 55% in size
Target sequence (A8B2U2 whole entry, looked up): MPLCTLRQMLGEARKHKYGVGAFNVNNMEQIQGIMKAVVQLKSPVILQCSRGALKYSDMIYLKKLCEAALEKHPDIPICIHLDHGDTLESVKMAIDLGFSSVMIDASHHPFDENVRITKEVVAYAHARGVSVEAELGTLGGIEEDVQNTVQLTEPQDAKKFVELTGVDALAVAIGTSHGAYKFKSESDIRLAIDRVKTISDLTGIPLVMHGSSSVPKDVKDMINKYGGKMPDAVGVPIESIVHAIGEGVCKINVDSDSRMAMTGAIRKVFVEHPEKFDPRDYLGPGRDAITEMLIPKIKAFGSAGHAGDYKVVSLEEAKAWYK
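40 nM FBPA preincubated 10 min at RT with compound (up to 57.5 uM final), then substrate plus GAPDH/TPI/NAD/arsenate coupling and diaphorase/resazurin added. Fluorescence read after 20 min at RT, 525/598 nm.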
* marks the source's active call; other numbers are inactive results; ? = inconclusive; / = no result shown; ! = not active in a repeat; [ ] = remark or other dose. Unless noted, calls follow the shape of the dose curve; as a rule, active = well fitted curve in the direction sought with a large enough effect; inconclusive = small, poorly fitted or top-dose-only effect, or another doubt; inactive = no such curve, though single readings can be large; an effect the other way counts as inactive or inconclusive. % is scaled to controls: 0 for no effect and ±100 for the full control effect.

SMILES | TbPYK inhibitor | RE007 growth inh | HCMV inh | FMDV antiviral | Sm TGR inh | Giardia FBPA inh
CC1(C(=O)Nc2ccccc2)CCN1C(=O)Cc1ccc(-c2ccccc2)cc1 (configuration not stated) | 7% | 7%[18.4 µM] | -74* | ? | / | /
O=C(/C=C/c1cn(CC(O)CN2CCCCC2)c2ccccc12)c1ccccc1 (configuration not stated) | -2% | -4% | -85* | -6% | 2% | -1%
CN1CCN(C(CNC(=O)c2cccc(F)c2)c2ccc3c(c2)OCO3)CC1 (configuration not stated) | -1% | / | 11 | -11% | 5% | /
COc1ccc(Nc2cc3c(cn2)cc(-c2cccnc2)n3C)cn1 | / | / | -18 | / | / | /
Cc1ccc(C(=O)COC(=O)c2nc(Cl)ccc2Cl)cc1 | 3% | 4% | 16 | 55% | / | /
N=c1c(C(=O)NCc2ccco2)cc2c(=O)n3ccccc3nc2n1CCc1ccccc1 | -3% | 0% | ? | -23% | -15% | -16%
OCC1OC(c2ccccc2)C=CC1Oc1cc(Cl)cc(Cl)c1 (configuration not stated) | / | / | / | / | / | -1%[12.9 µM]
COc1ccccc1NC(=O)/C(C#N)=C/C=C/c1ccco1 | -12% | 4% | 4 | 7% | 2% | -12%
CCOC(=O)Cn1c(=O)n(C2CCCCC2)c2nc(-c3c(F)cccc3Cl)nc(C(N)=O)c21 | 5% | / | -82* | ? | 3% | /
CCOC(=O)COc1ccc2nsnc2c1 | -4% | 23% | 70 | -15% | 0% | -13%
O=C(COc1ccccc1Cl)OCc1cc(=O)n2nc(C3CC3)sc2n1 | 6% | / | -15 | 0% | 0% | /
CCc1ccc(Cn2c(CNS(=O)(=O)c3ccc([N+](=O)[O-])cc3)nc3cccnc32)cc1 | -14% | / | 13 | 59% | 7% | /
CC(Oc1ccccc1F)C(=O)N1CCC(c2nc3ccccc3o2)CC1 (configuration not stated) | 1% | / | ? | 0% | 0% | /
Cc1cc(NC(=O)c2ccc(Br)o2)ccc1NC(=O)c1ccco1 | -14% | ? | -89* | 23% | -4% | -1%
CCOC(=O)C1=C(C)N=c2s/c(=C/c3cccc([N+](=O)[O-])c3O)c(=O)n2C1c1ccc(OC)cc1OC (configuration not stated) | ? | 4% | 15 | ? | 56µM* | -5%
O=[N+]([O-])c1ccc2oc(-c3ccccc3)nc2c1 | 2% | ? | 45 | 53% | -6% | 5%
CCN(C(=O)CN1c2ccccc2CC1C)c1c(N)n(Cc2ccccc2)c(=O)[nH]c1=O (configuration not stated) | 0% | 1% | -64* | -12% | -13% | -1%
CC[C@H](C)[C@H](NC(=O)[C@H](CCCNC(=N)N)NC(=O)[C@@H]1CCCN1C(=O)[C@H](Cc1ccccc1)NC(=O)[C@H](Cc1cnc[nH]1)NC(=O)[C@H](CCCNC(=N)N)NC(=O)[C@@H](NC(=O)[C@H](C)NC(=O)[C@H](CCC(=O)O)NC(=O)[C@H](CC(N)=O)NC(=O)[C@@H](N)CCCCN)C(C)C)C(=O)N[C@@H](Cc1c[nH]c2ccccc12)C(=O)N[C@@H](CC(C)C)C(=O)O | / | / | / | / | / | 0%
C[C@H](CO)N1C[C@H](C)[C@@H](CN(C)C(=O)Nc2cccc(Oc3ccccn3)c2)OCc2cn(nn2)CCCC1=O | / | / | -6 | / | / | /
Cc1ccc2cc(C=C(C#N)C#N)c(Cl)nc2c1 | -3% | -29% | 31 | 32µM* | 2.8µM* | -18%
O=C1c2cccc3cccc(c23)C(=O)N1CCO | -3% | 6% | ? | -14% | / | /
Cc1cc(C(=O)NCC2CCC3(CCN(Cc4cc(F)ccc4F)CC3)O2)n(C)n1 (configuration not stated) | / | / | / | 0% | / | /
COc1cccc(NS(=O)(=O)c2cc(-c3cnc(C4CC4)o3)ccc2C)c1 | 4% | / | -89* | 23% | 3% | /
COc1ccc(OC(=O)N2C/C(=C/c3ccccc3)C(=O)/C(=C\c3ccccc3)C2)cc1 | 1% | 12% | -97* | 32µM* | / | /
O=C(Nc1ccc([N+](=O)[O-])cc1Cl)c1cc(Cl)ccc1O | 5% | -6% | -98* | 6.3µM*! | -3% | -6%
SMILES | TbPYK inhibitor | RE007 growth inh | HCMV inh | FMDV antiviral | Sm TGR inh | Giardia FBPA inh
Cc1ccc(CNC(=O)c2ccc(CSCc3ccc(Cl)cc3)o2)cc1 | 1% | / | 25 | -17% | 40µM* | /
CCc1ccc(S(=O)(=O)NCCc2cn3ccsc3n2)cc1 | 2% | / | ? | 46% | -6% | /
CCC/C=C(\CCC)C(NP(=O)(c1ccccc1)c1ccccc1)c1ccc(C(F)(F)F)cc1 (configuration not stated) | / | / | / | / | / | -8%
N#Cc1ccccc1Cn1c(=O)n(Cc2ccc(C(=O)NCc3ccco3)cc2)c(=O)c2sccc21 | -3% | -2% | -17 | 12% | -29% | 10%
CN(Cc1cccc(-c2ccncc2)c1)C(=O)Oc1ccccc1Cl | -2% | 9% | / | 20µM* | / | /
Cc1cc(C)cc(-n2ccn(Cc3ccccc3C)c(=O)c2=O)c1 | 4% | / | ? | 17% | 8% | /
Cc1oc(-c2ccccc2NC(=O)c2cccnc2)nc1CNC(=O)c1ccc(N(C)C)cc1 | / | / | / | 4% | / | /
Cc1cc(C)nc(NS(=O)(=O)c2ccc(NC(=O)c3nc(SC(C)C)ncc3Cl)cc2)n1 | 1% | / | -1 | 28% | -2% | /
COc1ccc(-c2csc(C)n2)cc1 | -3% | -5% | 34 | 53% | -2% | 0%
Cc1ccc(CN(C)C(=O)c2cc(COc3cccc(C(F)(F)F)c3)on2)o1 | ? | -4% | 148 | -6% | 10µM* | -1%
CCN1CCN(c2nc3c(C)cccn3c(=O)c2/C=C(\C#N)C(=O)NC)CC1 | 4% | 11% | -72* | -8% | 5% | -1%
O=S(=O)(c1ccc(Br)cc1)c1nc(-c2ccco2)oc1NCC1CCCO1 (configuration not stated) | 4% | 14% | 5 | 38% | 20µM* | -6%
COc1cc2c(cc1OC)n(CC(=O)c1ccc(C)cc1)c(=O)n1nc(CCn3nc(C)cc3C)nc21 | 1% | / | 6 | -4% | 7% | /
Cc1cc(C)c(NC(=O)Cn2c(=O)n(Cc3ccc(C(=O)NCc4ccco4)cc3)c(=O)c3sccc32)c(C)c1 | -1% | / | -76* | -3% | -1% | /
Cc1ccc(C)c(N2CCN(c3ncnc4c3nc3n4CCCC3)CC2)c1 | 8% | / | 48 | ? | -1% | /
NC(=O)c1c(NC(=O)CSc2nnc(-c3ccco3)n2-c2ccccc2)sc2c1CCC2 | -2% | 62% | -1 | ? | 22µM* | -18%
COc1cc(C(=O)Nc2ccc3oc(-c4ccccc4)nc3c2)cc(OC)c1OC | -1% | / | -81* | ? | 8% | /
Cc1ccc(C2/C(=C(/O)c3cnn(-c4ccccc4)c3C)C(=O)C(=O)N2CCCN2CCOCC2)o1 (configuration not stated) | / | / | / | / | 10µM* | -29%
Cc1ccc(C)n1-c1ccc(C(=O)/C=C/N(C)C)cc1 | -2% | -3% | 24 | 11% | 32µM* | 1%
